From PubChem BioAssay
Calls of active or inactive are those of the source.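 How the source made its calls, unless noted: active means inhibition at or above 50% at 10 µM; inactive means inhibition below 50%.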 Where a SMILES comes first, the peptide text is derived from it. The star is where a group is joined. Boc = CC(C)(C)OC(=O)*

Tests used:
[1] = inhibitors of TNFa-induced NFkB p65 translocation, primary screen, imaging, HUVEC, MLSMR starter and 10KST1 sets (AID 438;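 active means inhibition above 20% together with a positive visual image hit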;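 further: compound added about 3h40 before a 20 min TNFalpha stimulation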;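 on inhibition: signal is the nuclear over cytoplasmic p65 intensity ratio per well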); conditions: HUVEC TNFa-induced p65 nuclear translocation; cell count: measured here: nuclei count (cytotoxicity indicator), at 2.08 µM; inhibition: at 2 µM, stronger effect = higher value, 0% TNFa-plus-vehicle, 100% no-TNFa wells
[2] = reduction of polyQ htt aggregates in cells – imaging, exon1htt(103Q)mCFP cells, high-content imaging, primary screen (AID 483;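 active means visual image review flags a hit and inhibition of aggregation exceeds 20%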;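 further: compound exposure lasted 3 days before fixation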;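 on nuclei count: percent of the per-plate median nuclei count of sample wells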); conditions: exon1htt(103Q)mCFP cell line, aggregate imaging, at 2 µM; inhibition of aggregation: stronger effect = higher value; nuclei count: measured here: cell count, toxicity
[3] = endothelial E-selectin expression blockers – imaging, HUVEC, immunofluorescence, MLSMR starter and 10KST1 sets, primary screen (AID 487;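 active means visually confirmed hit in the image check and inhibition above 20%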;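 on inhibition: signal is fraction of cell area covered by stained E-selectin grains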;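 on nuclei count: 100% = median nuclei count of all wells on the same plate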); conditions: HUVEC TNFalpha-induced E-selectin immunofluorescence imaging, at 2 µM; inhibition: stronger effect = higher value; nuclei count: measured here: cell number, toxicity
[4] = molecular target: Voltage-gated potassium channel subunit beta-2 (Rattus norvegicus) (UniProt P62483); assay: inhibitors of rat Kvbeta2 reductase activity – biochemical, NADPH fluorescence, primary screen (AID 622;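 active means fluorescence slope higher than the sample average by over 3 SD, cut at about -0.22 in these data, passing the limit was not always enough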;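 further: slope of raw intensity against log time taken from 70 to 1610 s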); conditions: recombinant KvBeta, 4-cyanobenzaldehyde reduction, at 10 µM, stronger effect = higher value
[5] = molecular target: Voltage-gated potassium channel subunit beta-2 (Rattus norvegicus) (UniProt P62483); assay: enhancers of rat Kvbeta2 NADPH turnover – biochemical, NADPH fluorescence, primary screen (AID 623;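 active means NADPH fluorescence slope more negative than the mean of all samples by about 3 SD, 99.7% confidence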;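 further: fluorescence intensity change per second fitted from 20 to 320 s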); conditions: Recombinant KvBeta, NADPH fluorescence decrease slope, 10 min; at 10 µM; stronger effect = lower value
[6] = molecular target: Alpha-2C adrenergic receptor (Homo sapiens) (UniProt P18825); assay: compounds altering alpha2C-coupled GIRK flux – cell-based, HEK293 alpha2C/GIRK1/2, thallium flux, primary screen (AID 624;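 active means fluorescence slope after compound addition differing from the mean of all screened samples at 99.7% confidence, in either direction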;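 further: slope of fluorescence ratio to pre-addition baseline per second over 15 to 24 s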); conditions: thallium flux BTC fluorescence, at 10 µM, actives lie on both sides
[7] = blockers of RIG-like receptor reporter activation – cell-based, Sendai virus stimulus, luciferase, 10K MLSCN set, TLR/RLR signaling modifier project, primary screen (AID 602276); conditions: HEK293 RL24 IRF3 luciferase reporter, at 10 µM, stronger effect = higher value;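 further: firefly luciferase from ISG56 promoter only with Renilla not read in this screen; 0% = Sendai virus plus DMSO and 100% = medium plus DMSO without virus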
[8] = TLR3 IRF3 reporter activation blockers – cell-based, poly I:C stimulus, luciferase, 10K MLSCN set, primary screen (AID 602277;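 active means inhibition of the reporter signal at or above 50%; inactive means inhibition below 50%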); conditions: HEK293-TLR3 RL24 IRF3 luciferase reporter, at 10 µM, stronger effect = higher value

Voltage-gated potassium channel subunit beta-2 (Rattus norvegicus), sequence (P62483 whole entry, looked up): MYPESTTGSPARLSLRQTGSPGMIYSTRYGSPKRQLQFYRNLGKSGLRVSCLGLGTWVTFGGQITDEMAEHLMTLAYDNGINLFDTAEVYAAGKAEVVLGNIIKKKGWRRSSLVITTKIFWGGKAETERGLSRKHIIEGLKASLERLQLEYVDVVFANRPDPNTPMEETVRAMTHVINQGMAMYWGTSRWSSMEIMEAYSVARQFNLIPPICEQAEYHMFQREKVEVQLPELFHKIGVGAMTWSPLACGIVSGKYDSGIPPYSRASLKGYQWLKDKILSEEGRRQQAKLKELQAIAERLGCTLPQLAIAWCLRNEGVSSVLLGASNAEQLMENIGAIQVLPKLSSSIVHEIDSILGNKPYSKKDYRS
Alpha-2C adrenergic receptor (Homo sapiens), sequence (P18825 whole entry, looked up): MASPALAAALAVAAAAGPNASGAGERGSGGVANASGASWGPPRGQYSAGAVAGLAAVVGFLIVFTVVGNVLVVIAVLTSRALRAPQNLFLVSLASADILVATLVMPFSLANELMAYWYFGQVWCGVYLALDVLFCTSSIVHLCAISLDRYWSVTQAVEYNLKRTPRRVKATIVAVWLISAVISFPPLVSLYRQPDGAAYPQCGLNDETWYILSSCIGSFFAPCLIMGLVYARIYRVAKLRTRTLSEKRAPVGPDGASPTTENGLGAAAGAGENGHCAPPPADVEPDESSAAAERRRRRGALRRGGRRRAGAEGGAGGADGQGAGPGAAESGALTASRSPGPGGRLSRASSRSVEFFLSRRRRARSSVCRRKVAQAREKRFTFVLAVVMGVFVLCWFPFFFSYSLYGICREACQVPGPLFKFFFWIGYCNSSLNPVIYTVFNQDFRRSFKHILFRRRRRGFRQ

Row | SMILES | cell count [1] | inhibition [1] | inhibition of aggregation [2] | nuclei count [2] [%] | inhibition [3] | nuclei count [3] [%] | fluorescence slope [4] | NADPH fluorescence slope [5] | slope [6] | inhibition [7] | inhibition [8]
1 | CCC(C)C(NC(=O)OC(C)(C)C)C(=O)NC(CC(C)C)C(N)=O (stereo not drawn) (Boc-Ile-Leu-NH2; configuration not given here) | 399 | 1.3% (inactive) | 7.1% (inactive) | 88.9 | 56.6% (inactive) | 89.8 | -0.516 (inactive) | -6.5e-05 (inactive) | 0.00654 (inactive) | -6.01% (inactive) | 10.9% (inactive)
2 | Cc1nc(N2CCc3ccccc32)[nH]c(=O)c1CCC(C)C | 345 | -1.1% (inactive) | -19.6% (inactive) | 112 | -114% (inactive) | 135 | -0.439 (inactive) | -4.2e-05 (inactive) | 0.00282 (inactive) | 0.138% (inactive) | 3.18% (inactive)
3 | Cc1ccc(CCNC(=O)C2CCCN2S(=O)(=O)c2ccc3c(c2)CCC(=O)N3)cc1 (stereo not drawn) | 702 | -4.8% (inactive) | -29.3% (inactive) | 102 | -35% (inactive) | 121 | -0.547 (inactive) | -1e-05 (inactive) | 0.0066 (inactive) | -15.7% (inactive) | 0.529% (inactive)
4 | CCCn1c(O)c(CN2CCCC(C)C2)c(C)c(C#N)c1=O (stereo not drawn) | 673 | -16.4% (inactive) | 2.6% (inactive) | 91.2 | -59.7% (inactive) | 113 | -0.472 (inactive) | -2.9e-05 (inactive) | 0.00503 (inactive) | 13.3% (inactive) | 22.1% (inactive)
5 | CCN(CC)C(=O)CSc1nnc(-c2cc(OC)cc(OC)c2)o1 | 733 | 0.6% (inactive) | 10.3% (inactive) | 100 | 19.1% (inactive) | 109 | -0.413 (inactive) | -4.5e-05 (inactive) | 0.00522 (inactive) | 8.18% (inactive) | 2.13% (inactive)
6 | CCCCC(=O)NCCNc1nc2c(c(=O)n(C)c(=O)n2C)n1Cc1ccccc1 | 555 | -6.3% (inactive) | -14.2% (inactive) | 105 | 28.6% (inactive) | 106 | -0.615 (inactive) | -5.2e-06 (inactive) | 0.00636 (inactive) | 15.2% (inactive) | 24.6% (inactive)
7 | COC(=O)c1c(O)ccc(Oc2ccccc2)c1C(=O)OC | 667 | -5.3% (inactive) | 28.9% (inactive) | 71.8 | -17.9% (inactive) | 107 | -0.257 (inactive) | -2.9e-06 (inactive) | 0.0066 (inactive) | 15.3% (inactive) | 21.8% (inactive)
8 | CCN(CC)c1ccc(NC(=O)c2nc3nc(C)cc(C(F)F)n3n2)cc1 | 650 | -1.9% (inactive) | 14.6% (inactive) | 98.5 | -10.1% (inactive) | 114 | -0.535 (inactive) | -3.4e-05 (inactive) | 0.00747 (inactive) | 21.5% (inactive) | -6.45% (inactive)
9 | Cc1ccc(C)c(S(=O)(=O)n2cnc3ccccc32)c1 | 262 | -5.9% (inactive) | 17.8% (inactive) | 79.3 | -42.5% (inactive) | 108 | -0.463 (inactive) | 2.3e-05 (inactive) | 0.00359 (inactive) | 14.5% (inactive) | 27.4% (inactive)
10 | COC(=O)c1cc(S(=O)(=O)N2CCC(C)CC2)ccc1F | 552 | -17% (inactive) | -56.8% (inactive) | 112 | -24.3% (inactive) | 104 | -0.452 (inactive) | -0.000117 (inactive) | 0.00608 (inactive) | 15.3% (inactive) | 29.4% (inactive)
11 | CCOc1ccc(NC(=O)CN(c2cc(C)cc(C)c2)S(=O)(=O)c2c(C)noc2C)cc1 | 785 | -1.1% (inactive) | 23.6% (inactive) | 99.2 | -14.8% (inactive) | 105 | -0.574 (inactive) | 1.1e-05 (inactive) | 0.0058 (inactive) | 13.8% (inactive) | -22.3% (inactive)
12 | CCOC(=O)c1sc2nc(N3CCCC3)c3c(c2c1N)CC(C)(C)OC3 | 410 | 2.7% (inactive) | -0.3% (inactive) | 105 | -22.4% (inactive) | 103 | -0.302 (inactive) | -1.6e-05 (inactive) | 0.0041 (inactive) | -5.95% (inactive) | 2.54% (inactive)
13 | Cc1c(C(=O)NCc2ccccn2)sc2nc(-c3ccc(F)cc3)cn12 | 482 | -5.5% (inactive) | -10% (inactive) | 61.1 | 10.9% (inactive) | 104 | -0.502 (inactive) | 1.3e-05 (inactive) | 0.00621 (inactive) | 17.6% (inactive) | -13.7% (inactive)
14 | CCCCCC1CC(CC(=O)O)C(=O)O1 (stereo not drawn) | 230 | -25.6% (inactive) | 20.9% (inactive) | 80.6 | -70.3% (inactive) | 126 | -0.4 (inactive) | -5.4e-05 (inactive) | 0.00366 (inactive) | 7.61% (inactive) | 23.6% (inactive)
15 | Cc1ccc2nsnc2c1S(=O)(=O)N(Cc1cc2cccc(C)c2[nH]c1=O)CC1CCCO1 (stereo not drawn) | 641 | 2.6% (inactive) | 6.3% (inactive) | 108 | 42.1% (inactive) | 92.6 | -0.578 (inactive) | -6.5e-05 (inactive) | 0.00367 (inactive) | 32.9% (inactive) | 18.9% (inactive)
16 | Cc1cc(C)n2c(SCCN3C(=O)c4ccccc4C3=O)nnc2n1 | 787 | -5.1% (inactive) | 12.4% (inactive) | 126 | -8.9% (inactive) | 107 | -0.572 (inactive) | -1.7e-05 (inactive) | 0.00697 (inactive) | 10.1% (inactive) | 24.4% (inactive)
17 | COc1ccc(OC)c(C2C(C(=O)Nc3ccc(F)cc3)=C(C)Nc3nc(CCCO)nn32)c1 (stereo not drawn) | 666 | 7.1% (inactive) | -11.2% (inactive) | 117 | -44% (inactive) | 109 | -0.427 (inactive) | 8.4e-06 (inactive) | 0.00613 (inactive) | 0.814% (inactive) | 11.9% (inactive)
18 | COc1ccc2cc(C#N)c(SCC(=O)N3CCCC3)nc2c1 | 514 | -2.1% (inactive) | -17.8% (inactive) | 116 | -68.2% (inactive) | 150 | -0.57 (inactive) | -2.5e-05 (inactive) | 0.00554 (inactive) | -0.637% (inactive) | -5.53% (inactive)
19 | CCOc1ccc(NC(=O)C(C)Sc2nnc(C)n2C)cc1 (stereo not drawn) | 574 | -9.5% (inactive) | 19.3% (inactive) | 74.5 | -33.5% (inactive) | 119 | -0.591 (inactive) | -1.5e-05 (inactive) | 0.00656 (inactive) | -2.49% (inactive) | 20.8% (inactive)
20 | CC(C)OC(=O)c1cccc(C(=O)O)n1 | 441 | 4.6% (inactive) | -5.9% (inactive) | 92.5 | -285% (inactive) | 110 | -0.495 (inactive) | -2.4e-05 (inactive) | 0.00557 (inactive) | 11.6% (inactive) | 12.7% (inactive)
21 | CCOC(=O)C(NC(=O)c1ccc(OC)cc1)(N1CCOCC1)C(F)(F)F (stereo not drawn) | 551 | -0.5% (inactive) | -14.5% (inactive) | 108 | 29.4% (inactive) | 88.9 | -0.59 (inactive) | -4.2e-05 (inactive) | 0.00726 (inactive) | -14.4% (inactive) | -22.3% (inactive)
22 | COc1cc(NC(=O)c2cc(CC(C)C)on2)c(OC)cc1Cl | 558 | -6% (inactive) | 13.1% (inactive) | 95.8 | -15.3% (inactive) | 106 | -0.575 (inactive) | 5.1e-07 (inactive) | 0.00662 (inactive) | 10.7% (inactive) | 46.6% (inactive)
23 | Cc1ccc(C)c(NC(=O)c2ccc3c(c2)N(Cc2ccc(F)cc2)C(=O)CS3=O)c1 (stereo not drawn) | 622 | 6.2% (inactive) | -0.7% (inactive) | 105 | 3.5% (inactive) | 122 | -0.546 (inactive) | -2.3e-05 (inactive) | 0.00733 (inactive) | 4.49% (inactive) | 20.4% (inactive)
24 | Oc1c(C(c2ccccc2)N2CCc3ccccc3C2)sc2ncnn12 (stereo not drawn) | 651 | 1.3% (inactive) | -23.6% (inactive) | 111 | -25.4% (inactive) | 117 | -0.618 (inactive) | -3.4e-05 (inactive) | 0.00688 (inactive) | 12.6% (inactive) | 30.7% (inactive)
25 | Cc1ccc(NC2=NCC(=O)N2c2ccc3c(c2)OCCO3)c(C)c1 | 463 | -14.4% (inactive) | -2.6% (inactive) | 116 | -20.7% (inactive) | 97.3 | -0.498 (inactive) | -3.6e-05 (inactive) | 0.00458 (inactive) | 5.69% (inactive) | 7.01% (inactive)
26 | N#Cc1c(NC(NC(=O)c2ccco2)C(=O)c2ccccc2)sc2c1CCCC2 (stereo not drawn) | 415 | -6% (inactive) | -7.6% (inactive) | 118 | -31.6% (inactive) | 121 | -0.369 (inactive) | 9.4e-06 (inactive) | 0.00297 (inactive) | 5.59% (inactive) | 22.2% (inactive)
27 | Cc1nnc(N(C)C(=O)Cc2ccc3c(c2)OCO3)s1 | 709 | -6.1% (inactive) | 15.2% (inactive) | 107 | 6.8% (inactive) | 112 | -0.55 (inactive) | 1.1e-05 (inactive) | 0.00419 (inactive) | 21.5% (inactive) | 39.7% (inactive)
28 | CCOc1ccc(C2C=C(c3ccc(F)cc3)Nc3ncnn32)cc1 (stereo not drawn) | 548 | 11.5% (inactive) | -15.6% (inactive) | 74.5 | -113% (inactive) | 125 | -0.0654 (active) | -6.9e-06 (inactive) | 0.00554 (inactive) | 6.86% (inactive) | 12.6% (inactive)
